Data from the supplement of paper PMC11732987, “Enantioselective OTUD7B fragment discovery through chemoproteomics screening and high-throughput optimisation” (Communications Chemistry, 2025).

The compounds below were run against COPS5 (UniProt Q92905) (assay: log2 ratio of Biotin-Ahx-Ub-VS probe labelling (fragment/DMSO); higher = less target engagement (more negative = stronger competition), active = hit call of the paper (q ≤ 0.05, log2 ratio ≤ -1)). Conditions: compound concentration: 200 uM; treatment time: 3 h.
Chain of COPS5 (Q92905 whole entry, looked up, the tested form may be a part): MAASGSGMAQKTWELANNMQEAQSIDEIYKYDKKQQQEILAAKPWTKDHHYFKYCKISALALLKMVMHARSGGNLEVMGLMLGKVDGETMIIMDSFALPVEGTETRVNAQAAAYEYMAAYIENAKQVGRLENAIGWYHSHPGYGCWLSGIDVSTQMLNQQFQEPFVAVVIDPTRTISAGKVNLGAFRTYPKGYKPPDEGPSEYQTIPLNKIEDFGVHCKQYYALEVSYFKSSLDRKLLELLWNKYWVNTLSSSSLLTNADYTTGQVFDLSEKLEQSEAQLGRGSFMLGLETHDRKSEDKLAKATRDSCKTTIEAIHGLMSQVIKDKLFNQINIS
Procedure: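 Competitive ABPP in HEK293T cell lysate. Lysates were treated with each chloroacetamide fragment at 200 µM for 3 h, then with Biotin-Ahx-Ub-VS (0.5 µM, 1 h), NeutrAvidin-enriched and analysed by diaPASEF LC-MS/MS. Protein LFQ was median-normalised; average log2 ratio is fragment/DMSO from an unpaired t-test (n=3 treated, n=44 DMSO). Hits: q ≤ 0.05, log2 ratio ≤ -1, unique peptides ≥ 2.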

log2 ratio of Biotin-Ahx-Ub-VS probe labelling, inactive:
Cl.O=C(CCl)NCCN1CCc2ccccc21 0.365, CS(=O)(=O)N1CCCN(C(=O)CCl)CC1 0.193, CN(C)S(=O)(=O)c1ccccc1CNC(=O)CCl 0.197, O=C(CCl)Nc1cc2c(cc1Cl)OCCO2 0.135, CN1c2ccccc2C(NC(=O)CCl)CS1(=O)=O (stereo not given) 0.318, C/C(=C\CNC(=O)CCl)c1cnn(C)c1.Cl -0.0819, O=C(CCl)N1CCCCCC1c1ncon1 (stereo not given) 0.187, Cc1cc(CC(C)NC(=O)CCl)n[nH]1 (stereo not given) 0.0799, O=C(CCl)Nc1ccc(F)cc1F -0.115, Cc1cccc(C)c1NC(=O)CCl 0.194, O=C(CCl)N1CCC(OCc2ccccc2F)CC1 -0.148, Cc1cccc(NC(=O)[C@@H]2CCCN2C(=O)CCl)n1 -0.0478, O=C(CCl)N1CCCCC12CCOCC2 0.0647, CC(=O)C1CCCCN1C(=O)CCl (stereo not given) -0.141, N#Cc1ccccc1N1CCN(C(=O)CCl)CC1 -0.271, O=C(CCl)N1CCN(C(=O)N2CCCCC2)CC1 -0.16, N#Cc1ccc(Cl)cc1NC(=O)CCl 0.289, CC(C)n1nccc1NC(=O)CCl 0.0761, CCC(NC(=O)CCl)c1ccc(Cl)cc1 (stereo not given) 0.193, COCC1C=CCCN1C(=O)CCl (stereo not given) -0.00365, CNC(=O)Cn1cc(NC(=O)CCl)cn1 0.0739, O=C(CN1CCN(C(=O)CCl)CC1)Nc1cccc(F)c1 0.273, Cc1ccc(C(=O)NCCNC(=O)CCl)cc1 -0.05, O=C(CCl)N(C1=CCCCC1)C1CC1 -0.00116, Cc1conc1C1CN(C(=O)CCl)C1 0.0369, CN(Cc1nc2ccccc2[nH]1)C(=O)CCl.Cl -0.0146, Cl.O=C(CCl)N1CCN(Cc2ccccc2)CC1 -0.0604, Cl.Cn1nccc1C(NC(=O)CCl)c1ccccc1 (stereo not given) 0.313, O=C(CCl)N1CCC[C@@H]1c1ccon1 -0.115, O=C(CCl)NC1CCN(C(=O)C2CCCCC2)CC1 -0.188, NC(=O)C(Cc1ccccc1)NC(=O)CCl (stereo not given) 0.0263, CC(NC(=O)CCl)c1csc(-c2ccccc2)n1.Cl (stereo not given) -0.00417, O=C(CCl)N1CC2(CCOCC2)C1 0.161, Cl.Cn1ncc2c1CCCC2NC(=O)CCl (stereo not given) -0.0371, O=C(CCl)Nc1nc(-c2cccs2)cs1 0.0647, O=C(CCl)Nc1cccc(NC(=O)c2ccccc2)c1 -0.238, O=C(CCl)NC1CCC(C(F)(F)F)CC1 (stereo not given) -0.114, CN(C)C(=O)c1ccc(CNC(=O)CCl)cc1 0.0838, Cc1ccc(CC(NC(=O)CCl)c2ccccn2)cc1.Cl (stereo not given) -0.0198, Cc1ccc(N(CCC#N)C(=O)CCl)cc1C 0.127
